# Data from PubChem BioAssay (NCI).
# The panel holds about 83,000 compounds, 20% with a hit somewhere; the sample as a whole holds those more often.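 48-hour exposure, single concentration, 96-well plates; percent growth endpoint where 0 means no net growth. Active: below 10.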 A number with no mark means an inactive call. Active and inactive are the calls of the source.
# Columns and labels:
# Assay in all cases: NCI-60 one-dose screen, 48 h (100 = growth as untreated, 0 = no growth, -100 = all killed)
# Settings in all cases: 10 µM unless noted
# SR leukemia = system: SR leukemia
# RPMI-8226 leukemia = system: RPMI-8226 leukemia
# OVCAR-8 ovarian = system: OVCAR-8 ovarian
# OVCAR-5 ovarian = system: OVCAR-5 ovarian
# OVCAR-4 ovarian = system: OVCAR-4 ovarian
# SK-OV-3 ovarian = system: SK-OV-3 ovarian
# IGROV1 ovarian = system: IGROV1 ovarian
# HS 578T breast = system: HS 578T breast
# NCI/ADR-RES ovarian = system: NCI/ADR-RES ovarian
# OVCAR-3 ovarian = system: OVCAR-3 ovarian
Structure (SMILES),growth (SR leukemia),growth (RPMI-8226 leukemia),growth (OVCAR-8 ovarian),growth (OVCAR-5 ovarian),growth (OVCAR-4 ovarian),growth (SK-OV-3 ovarian),growth (IGROV1 ovarian),growth (HS 578T breast),growth (NCI/ADR-RES ovarian),growth (OVCAR-3 ovarian)
COc1cccc2c1n([O-])c1cccc(OC)c1[n+]2=O,19.8%,31.8%,52.8%,18.2%,50.2%,90.8%,-46.3% (active),99%,61.1%,
CC(C)(C)c1ccc(OCCOC(=O)CBr)cc1,44.7%,88.2%,83.8%,104%,98.8%,104%,2.57% (active),108%,108%,
C/C(=C\c1ccc2ccccc2c1)[N+](=O)[O-],4.41% (active),-33.9% (active),11.7%,82.6%,87.6%,99.4%,-20% (active),,88.4%,-76.6% (active)
C/C=C/C/C=C/[C@H](C)C[C@H](O)[C@@H]1C[C@@H]2O[C@H]2/C=C/[C@@H]2OC(C)(C)O[C@H]2/C=C/C[C@H](C)CC(=O)O1,18.8%,-5.18% (active),15.8%,68.5%,23.3%,88.5%,25.2%,-18.8% (active),7.52% (active),
COC(=O)[C@H](Cc1cn(C)cn1)NC(=O)[C@H](CC(=O)OCc1ccccc1)NC(=O)Nc1cc(C(F)(F)F)cc(C(F)(F)F)c1,-46.4% [100 µM] (active),-65.4% [100 µM] (active),-77.4% [100 µM] (active),-93.2% [100 µM] (active),-78% [100 µM] (active),-100% [100 µM] (active),-82.4% [100 µM] (active),,-28.4% [100 µM] (active),-99% [100 µM] (active)
C=C(C)C(C(=O)OCC)(C(=O)OCC)C(C)C,120%,99.4%,108%,94.7%,98.5%,107%,117%,,116%,116%
O=C(Nc1ccc(Cl)c(Cl)c1)O/N=C\c1c(Cl)ccc([N+](=O)[O-])c1Cl,-23.7% (active),-52.7% (active),8% (active),12.1%,-65.8% (active),61.3%,-45.8% (active),,16.5%,-99.3% (active)
O=C1C(Br)=CC2C1C1C3CCC3C2(Br)C12OCCO2 (stereo unspecified),4.59% (active),7.82% (active),28.5%,33.5%,59.2%,32.1%,36.7%,,51.3%,12.5%
O=C(Oc1ccccc1)c1ccccc1Cl,104%,62.9%,104%,90.7%,108%,101%,109%,,104%,97.3%
CC(=O)N(N=O)c1ccc([N+](=O)[O-])cc1Cl,63.1%,17.2%,66.1%,88.5%,55.5%,66.9%,67.7%,,64.5%,44.5%
CCCCCCCCCCCCCCCCCC1=NCCN1CS(=O)(=O)O,-3.33% (active),65%,36.1%,76.9%,82.4%,70.4%,-23.8% (active),,59.2%,50.9%
CC(O)CCC(C)[N+](=O)[O-] (stereo unspecified),95.8%,101%,104%,102%,103%,101%,105%,,111%,108%
COC(=O)C(C(=O)OC)C(Br)C(Br)C(Br)c1ccccc1 (stereo unspecified),-10% (active),80.5%,91.8%,120%,90.1%,109%,107%,,111%,92.6%
CCOc1ccc2nc3ccc(Cl)cc3nc2c1,-19.9% (active),71.5%,103%,216%,82.1%,104%,-8.97% (active),106%,96.4%,
CCC(C)CC(N)O (stereo unspecified),105%,111%,107%,99.9%,109%,111%,118%,,109%,110%
O=C1Nc2c(c(=O)n(-c3ccccc3)c3ccccc23)C(c2ccc(Cl)cc2)N1 (stereo unspecified),77.8%,90.5%,82.4%,101%,105%,89.8%,84%,70.2%,99.7%,
N#CC1=C(N2CCOCC2)NC2c3ccccc3Sc3ccccc3N2C1=N (stereo unspecified),119%,106%,98.7%,109%,109%,81.7%,79.1%,,89.9%,103%
O=S(=O)(O)c1ccc2c(c1)Sc1cc(S(=O)(=O)O)ccc1O2,107%,101%,104%,92.1%,110%,107%,112%,110%,104%,
Nc1nc2c(c3ncncc13)C(c1cccc(C(F)(F)F)c1)Cc1ncncc1-2 (stereo unspecified),32.9%,26.8%,57.6%,77.4%,39.8%,32.9%,54.4%,18.2%,15.3%,
CC(=O)CC(=O)OC/C=C(/C)CCC=C(C)C,92.2%,112%,103%,100%,113%,111%,116%,,102%,110%
COC(=O)[C@H](Cc1cn(C)cn1)NC(=O)[C@@H](NC(=O)Nc1cc(C(F)(F)F)cc(C(F)(F)F)c1)C(C)(C)C,-41.3% [100 µM] (active),-53.8% [100 µM] (active),-55.2% [100 µM] (active),39.7% [100 µM],-71.5% [100 µM] (active),-25.6% [100 µM] (active),-63% [100 µM] (active),,78.1% [100 µM],-99.3% [100 µM] (active)
Cc1cc(CSc2ccc(Cl)cc2)ccc1N,93.5%,15.5%,99.8%,99.6%,96.9%,106%,86%,,95%,97.6%
S=C(N/N=C/c1cc(Cl)cc(Cl)c1)NC12CC3CC(CC(C3)C1)C2,20%,73.8%,56.8%,85.7%,23.4%,66.7%,78.1%,,77%,58.2%
CC(O)CN(CCO)CCN(CCO)CC(C)O (stereo unspecified),89.2%,102%,106%,99.7%,109%,114%,115%,108%,112%,
Cn1c2ccccc2c2ccccc21,87.6%,94.3%,98.3%,107%,105%,102%,102%,,101%,107%
N#Cc1ccc(OCc2nc(N)nc(N)c2-c2ccc(Cl)c(Cl)c2)cc1,26%,67.7%,19.5%,36.9%,98.6%,38.5%,24.3%,,38.9%,45.8%
COc1ccc2cc(C(C)C(=O)Nc3ccc(S(=O)(=O)Nc4cc(C)on4)cc3)ccc2c1 (stereo unspecified),100%,96.6%,95.8%,112%,100%,101%,114%,,105%,110%
O=C1C=C(OCC=C(C(F)(F)F)C(F)(F)F)c2ccccc2C1=O,-19.7% (active),-38.7% (active),-22.8% (active),96.3%,-7.2% (active),59.8%,-12.4% (active),,28.6%,-19.9% (active)
CC(Br)c1nc2ccccc2cc1C(N)=O (stereo unspecified),74.9%,100%,112%,108%,109%,95.3%,108%,,109%,105%
